Test results reported in the supplement of paper PMC6555819.

The sequences below were run on VDR:RXRa (NR concentration 270 nM, RXRa partner concentration 90 nM) (assay: PBM binding z-score (relative to random genomic background probes); higher = stronger binding; sequences stand for … in GC…GCGATTGACAGCGTAGAATGAAGG).
Procedure: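 Protein-binding microarray (Agilent 4x180K custom design, double-stranded 60-nt probes: 5' GC cap, 34-nt variable region, 24-nt constant primer region; full probe sequence given). Purified or IVT nuclear receptor:RXRα heterodimers (3:1 NR:RXRα, mostly 270:90 nM) or homodimers were incubated for 1 h in PBS with 2% milk and no ligand, then detected with Alexa488 antibodies. Fluorescence from o1-orientation probes (~5 replicates averaged) was converted to z-scores against 500 random hg19 background probes. Variable regions are seed direct-repeat (DR0–DR5) sites, all their single-nucleotide variants and half-site ablations.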

Sequence	PBM binding z-score
GATACAGGGTCAGTTAGAGGCCAGAGTATGGAAA	2.97
ATCGAAAGATCGAGGTGAGTATAGAGAAAGGGAA	-0.327
TCGAGTAGGTCAGGGGCATTCAGAATGGCGTCGA	1.55
CGAACTAGGTCAATGACAGTGAATCTCCGCACGC	1.15
CCTATTAGTTGACCATTAGGGCAACCGAAGCTCG	0.563
TAACCTAGGTCATGCGGGCCAGTATAGTGTCGGC	3.55
CCTTGTTGGTCAAGGTCACACACGCTATAGGTAC	3.83
TCTTGTAGCTCAGCAGGTTAAGAAAGCTGGCCAA	-0.236
CGTCAAGGTTCAACTAAGGTAACGTAAAGCACGC	3.94
ACAGAGAGGTGATGAAGGTAACTCAGGCTATCAT	0.7
ATATGTAGGTTATCGGGACATTCAGTTTGCGCAT	1.04
CCGACTGGGGCAGTAAGGTTACCATACCATCCGG	0.907
CCGGCTAGGTCATGGTCAGCTAATCTACAGTATG	1.63
CAAACTAGGTCACGACAGGTCAAAGTCGAATGAC	6.07
CCGACTGCGGCAAAGGTTACCATACTCAGTACGA	0.959
TCATATAGGTAAACAGGTGAATGTCCGTAAGTTA	0.948
TCTTGTAGAGCAACAGGAGGTTAAGAAAGATCGA	0.0425
TCGAGTAGATTAGTCGGGGCATTCAGCCAACATA	-0.0689
CGTCCAATGTCAAGGTCAGTGAAAGAGACTCGAA	2.08
GATACAGGGTCAAGGCCAGATTACGCGTATTGAT	4.45

Sequence	PBM binding z-score
CGTCCAAGGTCAATGCTAGGTCAGTGTAAGCATT	4.85
TCTGATAGGTCAGTTGGTCAGCTAACGAGCTGCC	0.777
TGTCAAAGTTCAACGGTAACGTAAGTATCCACAC	4.79
ACTATTCGTTGAGACGAGGGCAACCGATAGGTTG	0.454
AGTCAAAGTTCATCTAGGCAACGTAAGATATGCT	4.9
CAAACTAGGTCAAGAAAGGTCAAAGTCGAATGAC	6.44
TCTTGTAGATCAATAGAGGATAAGAAAGTGCGCT	0.432
ACTAGCCGGCCAAGGGTCACTCAAGATTAGTCCG	2.59
CCGTACGGGTCACTGACAGGTTATAGCATTTGGA	3.72
TGAATGAGGGTAAAGATCAGGGAACGTGGCGTCG	-0.0441
ATCGAAAGGTCGCGGTGAGTATAGAGAAAGGGAA	3.74
ATACCAAGGTGATCGTGAGGTCGTTTATACTAAC	3.6
CCGACTGTGGCATAAGGTTACCATAAGCCAGCCC	0.153
GCGACTGGGGCATCAGCAGGTTCCCATAACTTAA	-0.515
CTCGAAATGTCGGTTGAGGTGAGTATACGGATAA	-0.148
CCACACAGGTGAGAAGGTAACTCAGCCTCGATTA	0.0106
CCTAGCAGGCCTATCTGGGTCACTCAAGGCTTGA	0.253
ATCTCAAGGTAAGACTCAGTTCAGTGAAGAACGC	1.27
ATCTCTAGGTAACAAGTCCAGTGAAAGAGAGGAC	0.103
TAGCCTAGGTCATGCGCCAGTATACCACGCGAAC	2.01
